# High-throughput results (PubChem)
# Luc counter – counter-screen: inhibitors of Kinase-Glo firefly luciferase | Q27757 | Kinase-Glo luciferase, ATP luminescence, 8 min | Potency, µM (series often up to 38.3 µM), usual class: inhibitors | 200,000 tested, 0.28% active; active = well fitted inhibition curve with a large enough effect; inconclusive = small, poorly fitted or top-dose-only effect; note: nearly all actives have a fitted effect of over 60% in size
#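 Compounds were added to a substrate mix at pH 7.2 (50 mM imidazole, 10 uM ATP, within the enzyme's linear range), followed by Kinase-Glo detection reagent; luminescence was measured after 8 minutes at ambient temperature.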
# IMPase inh – cell-permeable inhibitors of inositol monophosphatase (IMPase); P97697; CHO-M1 cells, IP1 accumulation, HTRF TR-FRET ratio; inhibition (IP1 accumulation), % at 46.1 µM; 120,000 tested, under 10 active; active = well fitted curve in the direction sought with a large enough effect in the signal ratio, not every such curve was filed as active; inconclusive = small, poorly fitted or top-dose-only effect, or a change in a side signal; inactive = no such curve, though single readings can be large or run the other way; the % refers to the signal ratio;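 note: cells stimulated with carbachol in lithium chloride buffer; higher means more IMPase inhibition seen as more IP1 and lower FRET ratio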
#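 Cellular IMPase inhibition is scored as a rise in cytosolic IP1, detected by competitive TR-FRET between d2-labelled IP1 and a europium anti-IP1 antibody. M1-expressing CHO cells were stimulated with carbachol for 30 min at 37C, with lithium (50 mM LiCl) present in the buffer.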
# ALDH1A1 block – blocks purified human ALDH1A1 activity; Purified ALDH1A1, NADH fluorescence, propionaldehyde substrate; Potency, µM (titrated, usually from 75.3 µM), hits mostly inhibitors; 220,000 tested, 7.3% active
# Target sequence (P00352 whole entry, looked up): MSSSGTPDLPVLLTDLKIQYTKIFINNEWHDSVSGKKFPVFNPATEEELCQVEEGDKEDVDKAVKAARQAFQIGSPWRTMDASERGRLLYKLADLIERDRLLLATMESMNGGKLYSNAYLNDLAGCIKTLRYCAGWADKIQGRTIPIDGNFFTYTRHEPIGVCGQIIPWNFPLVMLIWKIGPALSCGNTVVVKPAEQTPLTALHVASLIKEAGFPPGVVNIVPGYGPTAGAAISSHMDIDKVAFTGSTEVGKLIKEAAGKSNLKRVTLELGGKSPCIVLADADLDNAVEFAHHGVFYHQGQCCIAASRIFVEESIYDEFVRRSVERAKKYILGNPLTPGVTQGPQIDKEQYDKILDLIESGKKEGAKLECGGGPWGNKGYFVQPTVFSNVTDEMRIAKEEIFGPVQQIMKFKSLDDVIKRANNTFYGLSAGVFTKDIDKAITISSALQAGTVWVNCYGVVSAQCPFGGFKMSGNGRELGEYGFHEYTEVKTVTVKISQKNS
# Lamin A splicing – LMNA splicing modulation; HeLa LMNA splicing GFP/RFP minigene ratio, 48 h; Potency, µM (top dose mostly 46.1 µM), actives largely listed as inhibitors; 200,000 tested, 0.01% active; active = well fitted inhibition curve with a large enough effect in the signal ratio, with a control signal flat, not every such curve was filed as active; inconclusive = small, poorly fitted or top-dose-only effect, or effect the other way, or a change in a side signal; the % refers to the signal ratio
#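 S3 HeLa stable clones carrying a lamin A-EGFP splicing minigene plus DsRed2 were seeded at 600 cells/well in Opti-MEM with 2% FBS, pin-dosed and incubated 48 h at 37°C. Acumen cytometry (488 nm) gave the GFP/RFP total-intensity ratio.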
# HPGD block – HPGD (human) dehydrogenase inhibition. Potency, µM, usual class: inhibitors. P15428. AID 894. 150,000 tested, 4.3% active. purified HPGD, NADH fluorescence kinetic, PGE2 substrate
#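 NADH formation kinetics: reaction with 30 uM PGE2 and 1 mM NAD+ (final), 20 nM enzyme, Tris-HCl pH 8 with Tween 20, after 15 min compound preincubation at room temperature. Fluorescence change, last versus first of five reads.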
# PNC inhibitor – inhibitors of perinucleolar compartment assembly; activity change (PNC), negative = inhibition, % at 10 µM; PC3M PTB-GFP, PNC prevalence imaging, 16 h; active compounds read low; 140,000 tested, 3.1% active;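 active = readout at or below -70, meaning at least 70% loss of cells showing the perinucleolar compartment, a nuclear body marking cancer cells; inconclusive = readout between -30 and a set limit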
#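 PC3M cells stably expressing PTB-GFP, 750–1000 cells/well, treated 16 h at 37 °C with compound (23 nl of library stock), in duplicate. After paraformaldehyde fixation and Hoechst stain, imaged at 20x; PNC prevalence scored by image analysis.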
# Hits are given with their value; i = inactive; ? = inconclusive; nt = no result shown; [ ] = remark or other dose. Only some compounds are listed: those with a hit (about 10% of all), similar ones and a draw of the others. Unless noted, calls come from the whole dose curve; as a rule, active = well fitted inhibition curve with a large enough effect (not every such curve was filed as active); inconclusive = small, poorly fitted or top-dose-only effect, or another doubt; inactive = no such curve, though single readings can be large or run the other way.
SMILES,Luc counter,IMPase inh,ALDH1A1 block,Lamin A splicing,HPGD block,PNC inhibitor
CCOC(=O)c1[nH]c2ccc(Br)cc2c1NC(=O)CCN1CCC(C)CC1,i,i,11µM,i,i,i
O=C(c1ccc(Br)s1)N1CCN(c2ncccn2)CC1,i,i,i,i,i,?
C=CCN1C(=O)CN=C1Nc1cc(C)ccc1C,i,i,3.5µM,i,i,i
O=C(CSc1ncn(-c2ccccc2)n1)Nc1nc2ccccc2s1,i,i,13µM,i,22µM,i
Fc1ccc(COc2ccccc2CNCc2ccncc2)cc1,i,nt,?,?,i,?
Cc1csc(NC(=O)c2cc3c(s2)CCCCC3)n1,?,i,?,?,25µM,?
CCN(CC)c1ccc(NC(=O)c2ccccc2F)cc1S(=O)(=O)Nc1ccccc1OC,i,nt,4.5µM,i,14µM,i
COCCn1nnnc1CN(Cc1ccco1)Cc1cc2cc3c(cc2[nH]c1=O)OCO3,i,i,?,i,?,i
COCC(=O)N1CCCC(CNS(=O)(=O)c2ccc(OC)cc2)C1 (centres undefined),i,nt,i,i,nt,nt
O=C(CN1CCN(c2ccc(F)cc2)CC1)Nc1nnc(-c2ccccc2)s1,i,i,28.2µM,i,i,?
CC(=O)[C@H]1[C@@H]2C(=O)N(c3cccc(Cl)c3)C(=O)[C@@H]2[C@H]2c3ccccc3C=CN21,i,i,7.9µM,i,35µM,i
CCOC(=O)[C@]1(C(NC(=O)OC)c2ccccc2)CCCC1=O (some centres undefined),nt,nt,i[13.5 µM],nt,nt,nt
CCCCc1ccc(CC(=O)O)cc1,i,i,14.1µM,i,31.6µM,?
COCCCNc1oc(COc2ccc(Cl)cc2Cl)nc1C#N,i,i,i,i,28µM,?
CN(C)c1ncc2nc(CCc3ccccc3)c(=O)n(Cc3cccs3)c2n1,nt,nt,?,i,nt,nt
CCNC(=S)NNC(=O)c1ccccc1OC(F)F,i,i,i,i,i,i
Cc1cc(C)cc(Cn2ncc(Cl)c(Cl)c2=O)c1,i,nt,28.2µM,?,i,?
N#Cc1ccc(OC(=O)c2ccc(N=C(N)N)cc2)cc1,i[7.66 µM],nt,i[13.5 µM],nt,i,nt
COc1ccc(NC(=O)Cn2c(=O)n(CCCC(=O)NCc3ccccc3Cl)c(=O)c3ccccc32)c(OC)c1,nt,i,nt,nt,nt,nt
CCCc1nc2sc3c(SCC(=O)NCc4ccco4)ncnc3c2c2c1CCC2,i,i,25.1µM,?,?,i
CCc1nc2ccc(C(=O)NCc3ccc(OC)c(OC)c3)cc2nc1CC,nt,nt,nt,i,nt,nt
CCOc1ccc(NC(=O)CC2C(=O)N(C)C(=S)N2CCCc2ccccc2)cc1 (centres undefined),i,nt,?,?,i,?
O=C(CN1C(=O)CC(c2ccco2)Sc2ccccc21)Nc1ccc2c(c1)OCCO2 (centres undefined),i,i,14µM,i,i,i
CC1(C)Cc2nc3sc4c(=O)[nH]cnc4c3cc2CS1,i,i,14.1µM,i,?,i
COc1ccc(C(=O)c2ccc(OC)cc2O)c(O)c1,nt,i,i,i,nt,i
SMILES,Luc counter,IMPase inh,ALDH1A1 block,Lamin A splicing,HPGD block,PNC inhibitor
OCCN1CCN(C(=S)c2ccc(Br)cc2)CC1,i,i,i,i,i,i
COc1ccc(C2=Nc3ccccc3OC2)cc1,i,i,22.4µM,?,i,i
CCCn1c(O)c(C=Nc2ccccc2)sc1=S,i,nt,14.1µM,i,nt,nt
Clc1cccc(-c2ccc(/C=N/n3cnnc3)o2)c1Cl,i,i,i,?,?,-100
O=C(O)CCCN=Cc1c(O)c2ccccc2oc1=O,i,nt,?,nt,nt,nt
Cc1ccc(C2C3CSCC=C3C(C#N)=C(N)C2(C#N)C#N)cc1 (centres undefined),i,i,8.91µM,i,i,i
